Rows were chosen to be rich in hits. Some 5.3% of all compounds tested hit in one or more screens of this group.
HPGD block = blocks human HPGD enzyme activity; Potency, µM, for the others: at the highest dose activity change, negative = inhibition, actives largely listed as inhibitors; hit rate 4.3% among 150,000; P15428; purified HPGD, NADH fluorescence kinetic, PGE2 substrate; AID 894; active = well fitted inhibition curve with a large enough effect, not every such curve was filed as active; inconclusive = small, poorly fitted or top-dose-only effect, or another doubt; inactive = no such curve, though single readings can be large or run the other way; note: potency is the fitted concentration of half-maximal effect
Target sequence (P15428 whole entry, looked up): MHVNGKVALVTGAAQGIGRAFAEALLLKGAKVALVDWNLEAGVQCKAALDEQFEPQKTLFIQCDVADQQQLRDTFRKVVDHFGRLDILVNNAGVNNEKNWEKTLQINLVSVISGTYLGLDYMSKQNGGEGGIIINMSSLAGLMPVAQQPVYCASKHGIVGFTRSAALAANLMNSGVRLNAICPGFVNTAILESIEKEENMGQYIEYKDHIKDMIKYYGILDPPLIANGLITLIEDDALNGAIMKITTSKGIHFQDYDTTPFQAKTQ
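20 nM HPGD preincubated 15 min at room temperature with compound in 50 mM Tris-HCl pH 8, 0.01% Tween 20. Started with 1 mM NAD+ and 30 uM prostaglandin E2; NADH fluorescence (360/450 nm) read 5 times over 30-s intervals, last minus first.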
IMPase Li inh = cell-permeable IMPase inhibitors with lithium potentiation; AID 1457; CHO-M1 cells, IP1 TR-FRET (IP-One), carbachol + lithium; Potency, µM (top dose mostly 59.4 µM), without a hit: top-dose activity, negative = IMPase inhibition, hits mostly inhibitors; hit rate 0.35% among 210,000;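 note: IP1 builds up when IMPase is blocked and the TR-FRET signal falls; potency is the fitted concentration of half-maximal effect; plate controls were basal vehicle for no effect and high inhibitor control for full effect; nearly all actives have a fitted effect of over 50% in size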
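Test compounds were applied to CHO-M1 cells previously cultured for 16–30 h at 2000 per well. A small lithium amount accompanied them; after 30 min at 37C, IP1 was quantified by TR-FRET.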
PNC inhibitor = perinucleolar compartment assembly inhibition | PC3M PTB-GFP, PNC prevalence imaging, 16 h; active compounds read low | activity change (PNC), negative = inhibition, % at 10 µM | hit rate 3.1% among 140,000 | AID 2417;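 active = readout at or below -70, meaning at least 70% loss of cells showing the perinucleolar compartment, a nuclear body marking cancer cells; inconclusive = readout between -30 and a set limit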;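 note: plate controls were DMSO wells for no effect and camptothecin positive control wells for full effect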
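Read-out is percentage of cells bearing a perinucleolar compartment, from automated 20x imaging of fixed, Hoechst-stained PC3M PTB-GFP cells. Cells were seeded 4 h, then exposed 16 h to compound (23 nl of library stock) in duplicate plates.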
ALOX15B inhib = 15-hLO-2 (ALOX15B) enzyme inhibition. O15296. purified 15hLO-2, xylenol orange hydroperoxide absorbance. AID 881. hit rate 0.56% among 110,000. Potency, µM (highest dose often 57.1 µM), without a hit: top-dose activity change, negative = inhibition, most hits filed as inhibitors; note: potency is the fitted concentration of half-maximal effect; nearly all actives have a fitted effect of over 60% in size
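Purified human 15hLO-2 (50 nM) preincubated 15 min with compound, then 45 uM arachidonic acid for 90 min at RT in 25 mM Hepes pH 7.5, 0.01% Triton X-100. Hydroperoxide detected by Fe-xylenol orange; 573/405 nm absorbance ratio.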
ALOX12 inhib = inhibitors of human 12-lipoxygenase (ALOX12); P18054; hit rate 0.12% among 150,000; purified 12-hLO, xylenol orange hydroperoxide absorbance; Potency, µM (titrated, usually from 57.1 µM), inactives show top-dose activity change, negative = inhibition, usual class: inhibitors; note: potency is the fitted concentration of half-maximal effect; nearly all actives have a fitted effect of over 55% in size
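Purified human 12hLO (150 nM final) was preincubated with compounds for 15 min at room temperature in 25 mM Hepes pH 7.0, 0.01% Triton X-100, then reacted with 40 uM arachidonic acid for 30 min. Hydroperoxide was detected with ferrous iron/xylenol orange.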
IMPase inh = membrane-permeable compound that blocks inositol monophosphatase; P97697; CHO-M1 cells, IP1 accumulation, HTRF TR-FRET ratio; inhibition (IP1 accumulation), % at 46.1 µM; 120,000 tested, under 10 active; active = well fitted curve in the direction sought with a large enough effect in the signal ratio, not every such curve was filed as active; inconclusive = small, poorly fitted or top-dose-only effect, or a change in a side signal; inactive = no such curve, though single readings can be large or run the other way; the % refers to the signal ratio;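 note: cells stimulated with carbachol in lithium chloride buffer; plate controls were DMSO basal wells for no effect and reference inhibitor wells for full effect; higher means more IMPase inhibition seen as more IP1 and lower FRET ratio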
Target sequence (P97697 whole entry, looked up): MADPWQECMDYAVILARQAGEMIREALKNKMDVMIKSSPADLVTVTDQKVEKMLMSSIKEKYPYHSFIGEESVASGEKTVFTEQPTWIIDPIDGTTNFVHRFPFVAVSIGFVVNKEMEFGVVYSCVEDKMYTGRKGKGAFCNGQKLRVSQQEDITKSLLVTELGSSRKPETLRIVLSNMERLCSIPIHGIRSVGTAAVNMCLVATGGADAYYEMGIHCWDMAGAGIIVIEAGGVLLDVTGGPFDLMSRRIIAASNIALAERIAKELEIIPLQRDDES
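Seeded CHO-M1 cells were dosed with compound at up to 46 uM, stimulated with carbachol for 30 min, then lysed in IP-One detection reagents. Higher IP1 lowers the TR-FRET signal.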
Active calls of the source: *; ? = inconclusive; . = no result shown; ! = not active in a repeat; [ ] = dose if it differs, or a comment. Unless noted, calls come from the whole dose curve; as a rule, active = well fitted curve in the direction sought with a large enough effect; inconclusive = small, poorly fitted or top-dose-only effect, or another doubt; inactive = no such curve, though single readings can be large; an effect the other way counts as inactive or inconclusive. Unless noted, % is set by controls: 0 for no effect and ±100 for the full control effect.

SMILES | HPGD block | IMPase Li inh | PNC inhibitor | ALOX15B inhib | ALOX12 inhib | IMPase inh
COC(=O)c1ccc(NC(=O)CN2C(=O)C3C4C=CC(C4)C3C2=O)cc1 (configuration not stated) | 20µM* | 21%[38.3 µM] | 20 | 3% | 0% | -8
CCC1CCC2(CC1)NC(CO)(CO)CO2 (configuration not stated) | -7% | 1%[38.3 µM] | ? | 1% | 3% | 10
CCC(=O)Nc1ccccc1C(=O)OCc1ccc(C(=O)c2ccccc2)cc1 | 14µM* | 10%[38.3 µM] | 4 | 19% | -2% | 5
Cc1cc(C)n(CCN(C)c2nc3nonc3nc2NC2CC2)n1 | . | 8% | . | . | . | .
COC(=O)C1Cc2c([nH]c3ccccc23)C(C)N1 (configuration not stated) | -6% | 1% | -91* | 3% | 1% | 2
O=C(CSc1ncnc2ccccc12)NCc1ccco1 | 16µM* | -4% | -26 | . | 4% | -11[1.84 µM]
COc1ccc(-n2nnnc2-c2ccccc2)cc1 | -11% | 30%[38.3 µM] | -83* | -1% | 8% | 3
CC(C)=CC[C@@H](O)C1=CC(=O)c2c(O)ccc(O)c2C1=O | . | 98% | . | . | . | .
Oc1c(Cl)cc(Cl)cc1Sc1cc(Cl)cc(Cl)c1O | 32µM*! | 8% | 32 | 6.3µM* | ? | .
Cc1ccc(/C=C/C(=O)N2CCN(c3ncccn3)CC2)o1 | 20µM* | 4% | -10 | . | -5% | .
CCCC(C)NNC(=O)c1cc2ccccc2[nH]1 (configuration not stated) | 13µM* | 3%[38.3 µM] | 27 | . | 2% | 2
CC[C@H](CO)NCCN[C@@H](CC)CO | -3% | -12% | . | 7%[25.6 µM] | 4%[25.6 µM] | -9[20.6 µM]
CCOc1ccc(S(=O)(=O)Nc2cc(S(=O)(=O)N(CC)CC)ccc2N2CCCC2)cc1 | -11% | 6% | -121* | . | -2% | .
CC(=O)Nc1ccc(S(=O)(=O)NCC(=O)OC(C)c2ccccc2Cl)cc1 (configuration not stated) | -10% | 17% | -10 | . | -2% | .
CC(=O)c1ccc(N2CCN(C(=S)Nc3cc(C)ccc3C)CC2)cc1 | -4% | 2% | -90* | . | -4% | 0
CC/C(O)=C1\C(=O)CC(c2ccccc2)CC1=NC(C)C (configuration not stated) | -15% | 4% | -16 | . | -3% | .
O=C(NNC(=S)Nc1ccc(F)c(Cl)c1)c1ccccc1Br | . | 5% | . | . | . | .
COc1ccc(Nc2oc(COc3ccc(Cl)cc3)nc2C#N)cc1 | 28µM* | 35%[38.3 µM] | 0 | -17% | -16% | 15
COC(=O)c1ccc(C(NC(=O)OCc2ccccc2)/C(=C/[C@@H](C)C(=O)NCc2cc(C)n(C)n2)c2cccnc2)cc1 (some centres not stated) | -2% | -7% | . | -5% | 0% | .
O=C(c1ccco1)N1CCN(c2nc(C(F)(F)F)nc3c2nnn3Cc2ccccc2)CC1 | ? | 12% | 237 | . | -10% | 18
CNC(=O)COC(=O)[C@@H](Nc1ccc(S(=O)(=O)N2CCOCC2)cc1[N+](=O)[O-])C(C)C | -2% | -2% | -113* | . | -2% | .
Cc1ccc(S(=O)(=O)NCCOc2nc(N(C)C)nc(N3CCOCC3)n2)cc1 | -8% | 23%[38.3 µM] | -93* | 3% | -6% | 3
CC1(C)CC(=O)C(C=NCCN2CCN(C3CC(=O)N(c4ccc(Br)cc4)C3=O)CC2)=C(O)C1 (configuration not stated) | . | -5% | . | . | . | .
COc1ccc(S(=O)(=O)Nc2ccccc2C(=O)NC(C)C)cc1OC | -24% | -6%[38.3 µM] | -124* | -7% | -2% | 3
O=C1C(Cl)=C(N2CCCCC2)C(=O)N1c1ccccc1Cl | -13% | 26%[38.3 µM] | 20 | 0% | -5% | 10
SMILES | HPGD block | IMPase Li inh | PNC inhibitor | ALOX15B inhib | ALOX12 inhib | IMPase inh
COc1ccc(CCn2c(SCC(=O)Nc3cc(C)on3)nc3ccsc3c2=O)cc1OC | -7% | 11µM* | ? | 5%[11.4 µM] | -2% | ?
C(=C1/CCCC2=C1Nc1ncnn1C2c1ccccc1)/c1ccccc1 (configuration not stated) | 25µM* | -17%[38.3 µM] | ? | 48% | -2% | 8
O=C(O)CSc1nc2c(c(=O)[nH]1)CCCC2 | . | . | 17 | 2% | -4% | 0
Nc1ccc(-c2nc3ccc(-c4nc5ccc(N)cc5[nH]4)cc3[nH]2)cc1 | ? | 10µM*! | . | 15%[0.0915 µM] | 0%[0.00818 µM] | ?
COc1ccc(OCC(O)CN2CCN(c3ccccc3)CC2)cc1 (configuration not stated) | . | 1% | . | . | . | .
CCOc1ccc2nc(SCC(=O)Nc3ccc4c(c3)OCO4)sc2c1 | -11% | -8% | -15 | . | -4% | .
N#CC1=C(S)N(c2ccccc2)C(c2ccc(-c3cccc(Cl)c3)o2)NC1=O (configuration not stated) | 32µM* | -8% | ? | . | -8% | .
COc1ccc(C(=O)COC(=O)c2cccc(NC(=O)c3ccc(OC)c(OC)c3)c2)cc1 | . | . | . | . | . | 7
COc1ccccc1N1CCN(S(=O)(=O)Cc2ccccc2Cl)CC1 | -13% | -28%[38.3 µM] | ? | 0% | -4% | -10
COC(=O)c1[nH]nc2c1C(=O)N(Cc1ccccc1)C2=O | 10µM* | -9%[38.3 µM] | 26 | -10% | -4% | 12
O=C(O)c1ccc(Cl)c(S(=O)(=O)Nc2ccccc2)c1 | -2% | . | . | . | -3% | .
c1ccc2c3c([nH]c2c1)[C@@H]1[C@H]2CC[C@H]([C@H]4CCCN[C@H]42)N1CC3 | ? | 8% | . | 38%[25.6 µM] | -1%[25.6 µM] | 4[20.6 µM]
O=C(O)c1ccc(-n2nnnc2SCc2ccccc2)cc1 | 20µM* | 21%[38.3 µM] | ? | -28% | 4% | -8
CC(C)OCCCNC(=S)Nc1ccc2nc3n(c(=O)c2c1)CCCCC3 | . | 6% | . | . | . | .
CC1CCCN(C(=O)C(C)Sc2nc(-c3ccccc3)cc(C(F)(F)F)n2)C1 (configuration not stated) | 16µM* | 33%[38.3 µM] | ? | -2% | -2% | 2
CN(C)CCNc1oc(COc2ccc(Cl)cc2Cl)nc1C#N | -10% | -6%[38.3 µM] | 37 | 7% | -3% | -4
CCOC(=O)Cc1csc(NC(=O)NC2(C(F)(F)F)Oc3ccccc3O2)n1 | 35µM* | -14%[38.3 µM] | -7 | -23% | -9% | 5
CCOC(=O)c1c(NC(=O)C(Sc2ccccc2)c2ccccc2)sc(C(=O)N(C)C)c1C (configuration not stated) | -19% | 14% | ? | . | -3% | .
CCCCc1nn(-c2cc(Cl)ccc2OC)c2c1C(=O)CC(C)(C)C2 | -1% | 18%[38.3 µM] | ? | -1% | -1% | 12
COc1ccc(Cl)cc1NC(=O)c1cc(-c2ccccc2O)n[nH]1 | 1.4µM* | 14% | 33 | . | 3% | .
Cc1cccc(Oc2nc3ccccn3c(=O)c2/C=C(\C#N)C(=O)NC2CCS(=O)(=O)C2)c1 (configuration not stated) | -12% | 0% | -104* | . | -5% | .
N#Cc1nc(-c2ccco2)oc1NCc1ccc(F)cc1 | ? | 10%[38.3 µM] | -82* | -8% | -5% | 0
O=C(Cn1ccc([N+](=O)[O-])n1)NCc1cccnc1 | . | 0% | . | . | . | .
